Compound activity (PubChem BioAssay)
Pf growth 96h: P. falciparum growth inhibition at 96 hour, primary screen for plastid delayed-death inhibitors; P. falciparum luciferase reporter growth, 96 h; Potency, µM (series often up to 28.7 µM), for the others: at the top dose activity change, negative = inhibition, actives largely listed as inhibitors; 320,000 compounds, 6.9% hits; AID 504834; note: potency is the fitted concentration of half-maximal effect; % is set by controls: 0 for no effect and ±100 for the full control effect
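P. falciparum expressing integrated firefly luciferase, in erythrocytes at 2% hematocrit, 0.05% parasitemia, incubated with compounds 96 h at 37 C, 5% CO2. Growth inhibition read as loss of luminescence; two-generation exposure targets delayed-death apicoplast inhibitors.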
Cycloheximide cs: counter-screen for Shiga toxin inhibitors: cycloheximide protein synthesis inhibition; cell reporter, cycloheximide protein synthesis inhibition counterscreen; max response, %; 300,000 compounds, 12% hits; in the data active = max response mostly above about 13%, no sharp cut-off; inactive = mostly below about 14%; note: read at 38.3 µM for the half of the compounds with a filed dose; 0% is about no effect
Pf growth 48h: P. falciparum growth inhibition at 48 hours (one generation) | P. falciparum luciferase growth in erythrocytes, 48 h | Potency, µM (series often up to 28.7 µM), for inactives: at the highest dose activity change, negative = inhibition, most hits filed as inhibitors | 310,000 compounds, 5.9% hits; note: potency is the fitted concentration of half-maximal effect; % is set by controls: 0 for no effect and ±100 for the full control effect
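Luminescence readout; reporter = integrated firefly luciferase in P. falciparum. RBC culture at 2% hematocrit, 0.1% parasitemia final, 37 C/5% CO2; decreased signal taken as growth inhibition.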
Shiga toxin inh: blocks Shiga toxin action in Vero cells | inhibition, % at 38.7 µM | 290,000 compounds, 9.2% hits | Vero cells, Shiga toxin protein synthesis inhibition reporter; in the data active = inhibition mostly above about 28%, no sharp cut-off; inactive = mostly below about 43%; note: 0% is about no effect
AMA1-RON2 inh: AMA1-RON2 (P. falciparum) interaction inhibition. AlphaScreen AMA1-biotinylated RON2 peptide binding. Potency, µM (series often up to 58.2 µM), without a hit: top-dose activity change, negative = inhibition, most hits filed as inhibitors. 360,000 compounds, 0.2% hits. AID 720542;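 note: potency is the fitted concentration of half-maximal effect; 0% = vehicle wells and -100% = peptide control; nearly all actives have a fitted effect of over 45% in size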
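AMA1 (3D7) with his tag at 25 nM final met compounds first, then biotinylated RON2 peptide at 25 nM; detection used donor plus acceptor beads, 10 µg/mL apiece, read by AlphaScreen after 30 min at room temperature.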
HCV inhibitor: blocks hepatitis C virus | Huh7.5.1 HCVcc-Cre infection, luciferase reporter, 44 h | Potency, µM (highest dose often 41.8 µM), inactives show at the highest dose activity change, negative = inhibition, usual class: inhibitors | 340,000 compounds, 3.4% hits; note: potency is the fitted concentration of half-maximal effect; % is set by controls: 0 for no effect and ±100 for the full control effect
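After 44 h co-culture of compound, cells and HCVcc-Cre (~0.5 moi), substrate is added for 15 min at room temperature and luciferase measured over 15 sec. Cells were seeded at 1,000/well and pre-cultured 4 h.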
Starred values were filed as active, the others as inactive; i = inactive; ? = inconclusive; nt = not tested or not shown; [ ] = dose if it differs, or a comment. This is a sample that favours compounds with a hit; in the whole collection about 21% have one here. Unless noted, calls come from the whole dose curve; as a rule, active = well fitted curve in the direction sought with a large enough effect; inconclusive = small, poorly fitted or top-dose-only effect, or another doubt; inactive = no such curve, though single readings can be large; an effect the other way counts as inactive or inconclusive.

SMILES	Pf growth 96h	Cycloheximide cs	Pf growth 48h	Shiga toxin inh	AMA1-RON2 inh	HCV inhibitor
Clc1nssc1=Nc1ccccc1	-13.0%	12.1	30.5%	-2.9	-9.9%	-9.8%
CCc1ccc(NC(=O)c2cnn3ccccc23)cc1	1.17µM*	43.1*	nt	4.4	0.2%	1.0%
O=[N+]([O-])c1nccn1CC(O)CO (stereo not given)	nt	nt	nt	nt	-4.5%	nt
Cc1ccc(S(=O)(=O)N2CCN(c3nc(C)nc4sc5c(c34)CCC(C)C5)CC2)cc1 (stereo not given)	7.38µM*	-3.6	?	-15.7	nt	nt
COc1ccc(C2C=C(c3ccc(Br)cc3)Nc3nnnn32)c(OC)c1 (stereo not given)	nt	33.1*	nt	66.1*	nt	nt
Cc1ccc(-c2ccc(SCC(=O)N3CCCc4ccccc43)nn2)cc1	?	23.8*	31.9%	52.4*	nt	5.3%
O=C(O)c1cccc2nc3ccccc3nc12	48.6%	1.7	?	-4.3	-0.8%	-1.1%
Cc1cccc(N(Cc2ccccc2F)S(C)(=O)=O)c1	9.28µM*	-3.0	-18.5%	-10.7	-6.2%	0.6%
COc1cc(OC)cc(C(=O)NCCCCCCNC(=O)c2cc(OC)cc(OC)c2)c1	?	nt	?	nt	0.6%[11.6 µM]	7.08µM*
Cc1ncc([N+](=O)[O-])n1S(=O)(=O)c1cc(Cl)ccc1Cl	-20.3%	-0.5	15.1%	-6.8	-9.7%	12.9%
COc1ccc(S(=O)(=O)Nc2ccc(OCC(=O)O)cc2)c2ccccc12	-14.1%	1.1	28.9%	-3.9	5.3%	16.0%
COc1cccc(/C=C2/SC(=S)N(CCCC(=O)Nc3ccc(O)cc3)C2=O)c1	?	27.2*	?	44.2*	-12.0%	?
COc1ccccc1Nc1ccc(NC(=O)c2cccc([N+](=O)[O-])c2C)cc1	-16.6%	30.1*	?	55.2*	-28.1%	?
CCC(=O)Nc1nc2c(OC)ccc(OC)c2s1	-3.5%	-7.6	nt	-19.8	-0.4%	11.2µM*
Cc1ccc(-c2noc(C3CCCN(C(=O)c4ccc(Cl)cc4)C3)n2)o1 (stereo not given)	9.7%	35.6*	-7.7%	37.0	-20.2%	?
COc1ccc(C(c2nnnn2Cc2cccs2)N2CCN(c3ccccc3F)CC2)cc1OC (stereo not given)	nt	9.6	2.33µM*	58.1	-15.8%	14.3%
CC(NC(=O)c1ccccc1)C(=O)OCC(=O)c1ccc(Br)cc1 (stereo not given)	6.6%	-0.7	15.7%	9.7	-3.2%	16.6%
O=C(CSc1nc2ccccc2c(=O)n1-c1ccccc1Cl)NC1CCS(=O)(=O)C1 (stereo not given)	10.4µM*	nt	?	nt	-0.5%	7.0%
Cc1ccc(S(=O)(=O)n2nnc3ccccc32)c(C)c1C	-1.4%	-2.2	-20.1%	39.2	-12.9%	15.0%
Cc1ccc(S(=O)(=O)NCCc2cn3nc(C)c(C)nc3n2)cc1C	22.7%	-2.8	16.6%	-7.2	23.9%	?
O=C(Cc1ccc(Br)cc1)OCC(=O)N1CCOCC1	nt	nt	nt	nt	1.5%	0.5%
CC(=O)N1CCc2cc(S(=O)(=O)NCC(=O)NCc3ccccc3Cl)ccc21	9.28µM*	-7.9	-13.6%	-6.1	-9.1%	5.9%
Cc1ccn2cc(CNS(=O)(=O)c3ccc(Cl)s3)nc2c1	?	11.1	nt	22.4	38.0%	-4.9%
O=C(Cc1ccccc1[N+](=O)[O-])OCc1cccc([N+](=O)[O-])c1	8.6%	31.5*	-2.2%	91.7*	nt	nt
O=C(Nc1cccc([N+](=O)[O-])c1)c1ccc2ccccc2c1O	-21.5%	37.3*	6.3%	38.3	-5.6%	?
SMILES	Pf growth 96h	Cycloheximide cs	Pf growth 48h	Shiga toxin inh	AMA1-RON2 inh	HCV inhibitor
O=C(CSc1nc(-c2ccco2)cc(C(F)(F)F)n1)Nc1ccc(C(=O)N2CCCCC2)cc1	?	-0.9	nt	-6.2	6.2%	11.2µM*
O=C(O)CCN1CCN(S(=O)(=O)c2ccc3ccccc3c2)CC1	15.6%	10.2	1.1%	-8.6	8.0%	15.4%
CCC(=NCCCN(CC)CC)c1c(O)n(C2CCCCC2)c(=O)[nH]c1=O	-8.4%	-1.3	-29.5%	-5.2	1.9%	-13.9%
CC(=O)c1c(C)[nH]c(C(=O)Nc2ccc(S(=O)(=O)N(C)C)cc2)c1C	13.1µM*	2.5	?	9.5	-0.1%	-18.6%
COc1ccc2c(c1OC)C(=O)N(c1cccc(/C=C/C(=O)O)c1)C2	-16.0%	-3.5	-14.8%[0.00184 µM]	-3.9	0.0%	4.8%
O=C1NN=C(c2ccc(Cl)cc2)CC1c1cccc(Br)c1 (stereo not given)	12.3%	1.5	4.15µM*	9.5	-1.5%	-16.6%
O=C(Nc1nc2ccccc2n1CCOc1ccccc1)c1ccco1	2.94µM*	47.7*	2.94µM*	79.7	30.7%	?
O=C(O)c1ccc(CNC(=O)C2CCN(S(=O)(=O)c3ccc4c(c3)OCCO4)CC2)cc1	nt	nt	nt	nt	9.4%	nt
c1ccc(Cn2nnnc2C(c2ccccc2)N2CCN(c3nc4ccccc4s3)CC2)cc1 (stereo not given)	-2.3%	-1.7	7.4%	9.8	13.1%	8.2%
Cc1c(Cl)cccc1-n1cnc(=O)c2ccccc21	nt	nt	nt	nt	-11.8%	-10.2%
Cc1ccc(C)c(OCc2cc(C(=O)N(C)Cc3ccccn3)no2)c1	?	28.7*	14.8%	48.7*	87.1%	-8.0%
O=C(O/N=C\c1ccc(N2CCCCC2)c([N+](=O)[O-])c1)c1cccc(Cl)c1	36.4%	-2.0	8.0%	-8.7	-4.2%	7.4%
Cc1onc(-c2ccccc2)c1-c1nnc(COC(=O)c2ccc(O)cc2)o1	?	nt	-19.4%	nt	59.9%	?
CCn1cc([N+](=O)[O-])c(C(=O)Nc2nc3ccc(OC)cc3s2)n1	6.6%	15.0*	38.4%	40.9	-0.6%	?
COc1ccc2nc(NC(=O)c3cccc(-c4cc5ccccc5oc4=O)c3)sc2c1	4.65µM*	34.1*	?	43.1*	-12.7%[2.32 µM]	11.2µM*
COc1ccc(/C=N/NC(=O)CN(CCc2ccccc2)S(=O)(=O)c2ccc(NC(C)=O)cc2)cc1OC	9.28µM*	-3.4	?	-5.9	21.8%	-14.8%
O=C(COc1ccccc1F)N1N=C(c2cccs2)CC1c1ccco1 (stereo not given)	?	nt	?	nt	-27.4%	-10.1%
O=C(Nc1ccc(S(=O)(=O)N2CCOCC2)cc1)c1ccc(Cl)cc1	?	-3.3	?	2.8	-1.0%	?
O=C(NCCc1ccccc1F)c1ccc2c(c1)OCCO2	-25.2%	-12.6	-21.9%	-20.9	-6.7%	3.5%
O=C(O)c1ccc(/C=N/Nc2ccc(C(F)(F)F)cn2)cc1	i	35.3*	167.7%	83.7*	6.1%	15.6%
O=C(c1ccco1)N1CCN(c2nc(C3CC3)nc3sc4c(c23)CCCC4)CC1	-20.8%	-3.7	9.28µM*	65.9	?	?
COc1ccc(S(=O)(=O)N/N=C\c2ccc3c(c2)OCO3)c(OC)c1	?	2.3	?	-3.9	-8.7%	3.55µM*
CC(C#N)Sc1nnc(Nc2ccccc2)s1 (stereo not given)	16.7%	24.0	-1.3%	27.8	-3.6%	-9.2%
